Results with a measured potency or affinity are listed apart.
Molecular target: Protein S100-A4 (Homo sapiens) (UniProt P26447)
Assay: S100A4-myosin IIA binding inhibitor potency, dose response, biochemical, fluorescence polarization, cherry-picked hits (AID 687001);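 further: 0% = DMSO neutral control wells and -100% = TFP positive control wells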
Details: FP, S100A4/TAMRA-myosin IIA peptide binding; series mostly up to 11 µM; activity change, negative = inhibition: at the top concentration;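 active means signal-lowering compounds whose fitted half-maximal concentration is at or below twice the top tested dose in every run; inconclusive means runs disagree, flat 30 to 70% inhibition, or poor curve fit; inactive means the rest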

Protein S100-A4 (Homo sapiens), sequence (P26447 whole entry, looked up): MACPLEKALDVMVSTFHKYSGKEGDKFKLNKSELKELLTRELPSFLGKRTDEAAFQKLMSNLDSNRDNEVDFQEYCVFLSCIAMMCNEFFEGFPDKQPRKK

Activity change, negative = inhibition, inactive:
Cc1ccc(CNC(=O)c2[nH]c(C(F)(F)F)nc2-c2ccccc2)cc1 -0.469%
CCNC(=O)[C@H]1[C@H](CO)[C@H]2Cn3c(ccc(-c4ccc(F)cc4)c3=O)[C@@H]1N2C 0.752%
Cc1cccn2c(=O)c3cc(C(=O)NC4CCCCCC4)sc3nc12 2.25%
C[C@@H]1CCCCO[C@@H](CN(C)S(=O)(=O)c2ccccc2)[C@@H](C)CN([C@@H](C)CO)C(=O)c2cc(NC(=O)CCCN(C)C)ccc2O1 -9.67%
O=C(NCCN1CCOCC1)c1ccc(/C=C2\Sc3ccccc3N(Cc3ccccc3F)C2=O)cc1 -4.52%
CC(=O)N1[C@H](C(=O)NCCCN(C)C)[C@@H](CO)[C@@H]2Cn3c(ccc(-c4cccc(F)c4)c3=O)[C@@H]21 -0.912%
COc1ccccc1NC(=O)N1CCCCN2[C@H](C1)[C@@H](c1ccc(C#CC3CC3)cc1)[C@@H]2CO 40.1%
Cc1cc(C)cc(OCC(=O)OCC(=O)N2CCc3ccccc32)c1 4.97%
C[C@H]1CN([C@@H](C)CO)C(=O)c2cc(NC(=O)NC3CCCCC3)ccc2O[C@@H]1CN(C)C(=O)Nc1ccccc1 0.497%
O=C(CCCN1C(=O)C2CC=CCC2C1=O)Nc1ccccc1F (stereo not drawn) -3.43%
C[C@@H]1CN([C@@H](C)CO)S(=O)(=O)c2ccc(Br)cc2O[C@@H]1CN(C)Cc1ccncc1 5.78%
Cc1cc(F)ccc1S(=O)(=O)N1CCCOC1CNC(=O)C(=O)NCc1ccc2c(c1)OCO2 (stereo not drawn) -1.74%
C[C@@H]1CN([C@@H](C)CO)C(=O)c2cc(C#Cc3ccccc3)cnc2O[C@H]1CN(C)C(=O)c1ccccc1F 2.25%
